Shown is part of a subset that was picked to be rich in hits.
BLM helicase inh: Bloom syndrome helicase (human) inhibition; P54132; recombinant BLM DNA unwinding, fluorescence dequenching; Potency, µM (series often up to 56.1 µM), usual class: inhibitors; 350,000 compounds, 0.2% hits; AID 2528; note: nearly all actives have a fitted effect of over 35% in size
JMJD2E inh: blocks human JMJD2E demethylase activity. JMJD2E catalytic domain, FDH-coupled NADH fluorescence (FDH is formaldehyde dehydrogenase). Potency, µM (titrated, usually from 57.1 µM), most hits filed as inhibitors. 230,000 compounds, 1.6% hits. B2RXH2. AID 2147; active = well fitted inhibition curve with a large enough effect, not every such curve was filed as active; inconclusive = small, poorly fitted or top-dose-only effect, or another doubt; inactive = no such curve, though single readings can be large or run the other way; note: nearly all actives have a fitted effect of over 50% in size
APE1 inh: APE1 (human) endonuclease inhibition; P27695; recombinant APE1, TAMRA/BHQ-2 abasic DNA cleavage fluorescence; Potency, µM (highest dose often 65.8 µM), actives largely listed as inhibitors; 350,000 compounds, 0.35% hits; AID 2517; note: nearly all actives have a fitted effect of over 55% in size
Target sequence (P27695 whole entry, looked up): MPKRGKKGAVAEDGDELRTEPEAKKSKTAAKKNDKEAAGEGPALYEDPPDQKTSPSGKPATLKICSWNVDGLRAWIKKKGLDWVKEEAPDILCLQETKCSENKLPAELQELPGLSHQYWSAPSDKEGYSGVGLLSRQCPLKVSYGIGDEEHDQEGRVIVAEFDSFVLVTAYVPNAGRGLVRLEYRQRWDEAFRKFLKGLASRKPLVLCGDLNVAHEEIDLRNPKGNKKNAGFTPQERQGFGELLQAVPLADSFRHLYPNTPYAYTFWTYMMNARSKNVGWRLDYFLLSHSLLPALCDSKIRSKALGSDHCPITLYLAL
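Quantitative HTS: incision of a TAMRA/BHQ-2 double-stranded substrate bearing a tetrahydrofuran abasic site by 0.75 nM APE1 raises fluorescence. Substrate 50 nM final, added after 15 min compound preincubation at room temperature; progress as third-minus-first kinetic read difference.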
PKM2 act: increases activity of human pyruvate kinase M2 | AID 1631 | 260,000 compounds, 0.34% hits | Potency, µM (doses to about 57.5 µM), usual class: activators | purified PKM2, Kinase-Glo ATP luminescence, activation; response scale: 0% is enzyme alone, no compound | P14618; note: nearly all actives have a fitted effect of over 55% in size
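Purified hPK-M2 (>95% pure) converted ADP (0.1 mM final) to ATP with 0.5 mM PEP in 50 mM imidazole pH7.2, KCl, MgCl2, Tween 20, BSA; 1 h at room temperature. ATP detected by Kinase-Glo luminescence.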
RECQ1 inh-1: RECQ1 (human) helicase inhibition; AID 2549; 240,000 compounds, 0.54% hits; Potency, µM (highest dose often 57.3 µM), most hits filed as inhibitors; P46063; RECQ1 DNA unwinding, red fluorescence kinetic read; note: nearly all actives have a fitted effect of over 30% in size
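50 nM RECQ1T1 preincubated 15 min with compound in Tris pH 8.0 buffer with MgCl2, DTT, Tween-20 and 2.5 ug/ml poly(dI-dC); started with 200 nM TAMRA/BHQ-2 forked duplex and 2 mM ATP. Unwinding read as fluorescence (525/598 nm), two reads 2 h apart.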
RECQ1 inh conf: confirmation of human RECQ1 helicase inhibitors. shares compounds with RECQ1 inh-1. RECQ1 helicase DNA unwinding, fluorescence. Potency, µM (highest dose often 229 µM), hits mostly inhibitors. 610 compounds, 28% hits. AID 2708; note: nearly all actives have a fitted effect of over 45% in size
ADP FP counter: displaces ADP in a fluorescence polarization counter-screen for RECQ1 hits. shares compounds with RECQ1 inh-1. ADP fluorescence polarization displacement counterscreen. Potency, µM (top dose mostly 228 µM), hits mostly inhibitors. 530 compounds, 27% hits. AID 2711; note: nearly all actives have a fitted effect of over 45% in size
RECQ1 inh-2: confirmation of human RECQ1 helicase inhibitors. shares compounds with RECQ1 inh-1. recombinant RECQ1 DNA unwinding, red fluorescence. Potency, µM (highest dose often 119 µM), most hits filed as inhibitors. 1,100 compounds, 15% hits; note: nearly all actives have a fitted effect of over 50% in size
Large screens that a line does not name were inactive (follow-up assays come after a bar, where shown). Unless noted, calls come from the whole dose curve; as a rule, active = well fitted curve in the direction sought with a large enough effect; inconclusive = small, poorly fitted or top-dose-only effect, or another doubt; inactive = no such curve, though single readings can be large; an effect the other way counts as inactive or inconclusive.

O=C1Nc2ccccc2SC(c2ccccc2)C1O (stereo not drawn)	JMJD2E inh inconclusive, APE1 inh inconclusive, RECQ1 inh-1 32µM | RECQ1 inh-2 inconclusive
COC(=O)c1c(C(=O)OC)c2cccc3cc(-c4ccccc4)c4ccc1c4n32	JMJD2E inh 2.5µM, RECQ1 inh-1 4µM | RECQ1 inh-2 inconclusive
Cc1ccc(OCC(O)CNC(=O)c2ccccc2C(=O)O)cc1 (stereo not drawn)	none | RECQ1 inh conf inactive | ADP FP counter inactive
COc1cc2c(cc1OC)C1N(CC2)C(=O)CCC12C(=O)CCCC2=O (stereo not drawn)	none (no result: JMJD2E inh, PKM2 act)
O=C(O)CCCCCNC(=O)CCn1cnc2ccccc2c1=O	none | RECQ1 inh conf inactive | ADP FP counter inactive
COc1ccc(Cl)cc1C(=O)Nc1cccc(-c2ccc3nncn3n2)c1	JMJD2E inh 14µM, APE1 inh inconclusive, RECQ1 inh-1 inconclusive | RECQ1 inh-2 inconclusive
CCOC(=O)c1sc(NC(=O)CSc2nnnn2-c2ccccc2)nc1C	none
Cc1ccc(C)c(Nc2nc(-c3ccccc3)c3cc(Br)ccc3n2)c1	none (no result: JMJD2E inh, APE1 inh, PKM2 act, RECQ1 inh-1)
Nc1ccc(C(=O)OCC(=O)N2c3ccccc3Sc3ccccc32)cc1[N+](=O)[O-]	RECQ1 inh-1 28µM | RECQ1 inh-2 inactive
COc1ccc(C2=Nn3c(nnc3-c3ccccc3OC)SC2)cc1OCC1CC1	none (no result: BLM helicase inh, JMJD2E inh, PKM2 act, RECQ1 inh-1)
O=[N+]([O-])c1ccc(-c2cnc(SCc3ccccc3Cl)[nH]2)cc1	RECQ1 inh-1 inconclusive | RECQ1 inh-2 inactive
CC(O)[C@@H]1NC(=O)[C@H](CCCN)NC(=O)[C@@H](Cc2c[nH]c3ccccc23)NC(=O)[C@H](Cc2ccc(O)cc2)NC(=O)[C@@H](NC(=O)[C@H](N)Cc2ccccc2)CSSC(C)(C)C(C(=O)N[C@H](C(N)=O)[C@@H](C)O)NC1=O (stereo partly drawn)	none (no result: JMJD2E inh, PKM2 act)
CCCCn1c(SCC(=O)NCc2ccccc2)nc2ccc(N3CCOCC3)cc2c1=O	JMJD2E inh inconclusive
CCc1ccc(CNC(=O)CN2C(=O)CSc3c2c(C)nn3-c2ccccc2)cc1	none (no result: JMJD2E inh, APE1 inh, PKM2 act, RECQ1 inh-1)
CCCCn1c(SCC(=O)NCc2ccco2)nc2ccc(N3CCOCC3)cc2c1=O	JMJD2E inh inconclusive, RECQ1 inh-1 inconclusive | RECQ1 inh-2 inconclusive
CC#CCN1c2ccccc2[C@]23C[C@@H](C(=O)OC)N(C(=O)COCc4ccccc4)C2=NC(C(=O)OC)=C(C(=O)OC)[C@H]13	none
CN(N=O)C(=O)N[C@@H]1[C@@H](O)[C@H](O)[C@@H](CO)O[C@@H]1O	none (no result: BLM helicase inh, JMJD2E inh, PKM2 act, RECQ1 inh-1)
CCc1nnc(NS(=O)(=O)c2ccc(NC(=S)NC(=O)/C=C/c3ccccc3)cc2)s1	APE1 inh inconclusive, RECQ1 inh-1 inconclusive | RECQ1 inh-2 inconclusive
CCO[C@@H]1O[C@H](C(COCc2ccccc2)OCc2ccccc2)[C@H](OCc2ccccc2)[C@H]1O (stereo partly drawn)	none (no result: BLM helicase inh, JMJD2E inh, PKM2 act, RECQ1 inh-1)

High-throughput results: PubChem BioAssay, National Center for Advancing Translational Sciences (NCATS)
